Active and inactive are the calls of the source.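 Rule for the calls: active = blocks over 60% of fluorescent estradiol binding at 10 µM; inactive = the rest.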

The assay addresses G-protein coupled estrogen receptor 1 (Homo sapiens) (UniProt Q99527). Description: GPR30 competitive binders vs fluorescent estrogen, primary screen, cell-based, Cos7 GPR30-GFP, flow cytometry, 10 µM (AID 1212). To be noted: fluorescent estrogen competition, at 10 µM; active compounds read high. In general terms: A flow cytometer gives signals particle by particle.
Usually inhibition stands for the relative decrease from the control value, in per cent. Turning to `CCOC(=O)c1ccc2c(c1)C1C=CCC1C(c1cccc([N+](=O)[O-])c1)N2` (stereo not drawn), the inhibition was 48% (inactive).
With `CCCc1cc(=O)oc2c(C)c(OC3CCCCC3=O)ccc12` (stereo not drawn), the molecule was called inactive.
Turning to `CCOc1cc2c(c([N+](=O)[O-])c1)NC(c1ccc(Br)cc1)C1CC=CC21` (stereo not drawn), the inhibition is 23% (inactive).
The same measure, in the same setting: under `COc1ccc(NS(=O)(=O)c2ccc3c(c2)[C@H]2C=CC[C@H]2[C@@H](c2cccc(OC)c2OC)N3)cc1` stands 44% (inactive).
The same measure, in the same setting: to `Cc1nn(-c2ccccc2)c2sc(C#N)c(N)c12` belongs 58% (inactive).
Regarding `COC(=O)c1ccc(OCc2c(C)noc2C)cc1`, the inhibition is 61% (active).
Turning to `COc1cc([N+](=O)[O-])cc2c1NC(c1ccc(Br)cc1)C1CC=CC21` (stereo not drawn), the molecule was called inactive.
On the same count and under the same terms, to `COc1cc(C2C3C(C)N(C)C(=O)N(C)C3N(C)C(=O)N2C)ccc1O` (stereo not drawn) belongs “inactive”.
Still for that read-out and setting: to `CC(=O)OC1CC2(C)C(=O)CCC2C2CCc3cc(O)ccc3C12` (stereo not drawn) belongs “inactive”; to `COc1ccc(C2(CNCC(N)=O)CCCC2)cc1OC`, “inactive”; to `CC(=O)Oc1ccc2c(c1)CCC1C2C(O)CC2(C)C(=O)CCC12` (stereo not drawn), “inactive”.
On to `CC1=CC(C)C2(CO)COC(c3ccccc3O)C1C2C` (stereo not drawn), for which the call was inactive.
Consider `COc1cc(C2CC(=O)Nc3c2ccc2ccccc32)cc(Cl)c1O` (stereo not drawn), for which the inhibition is 3% (inactive).
Regarding `Oc1ccc2c(c1)c1c3n2CCNC3CCC1` (stereo not drawn), the outcome was inactive.
For `COc1cc2c(cc1OC)C(Cc1ccc(O)cc1)N(C)CC2` (stereo not drawn), the inhibition was 1% (inactive).
Regarding `CCCOc1cc2oc(=O)c3c(c2cc1CC)CCCC3`, the result was inactive.
Still for that read-out and setting: to `CC1CCN(Cc2c(O)ccc3c4c(c(=O)oc23)CCC4)CC1` belongs “inactive”.
As for `COc1cc([N+](=O)[O-])cc2c1NC(c1ccccc1)C1CC=CC21` (stereo not drawn), the inhibition is 34% (inactive).
Regarding `COc1cc2c(cc1OC)CC(C)(C)N(Cc1ccco1)C2`, the inhibition is 5% (inactive).
Take `CCOc1ccc(NS(=O)(=O)c2ccc3c(c2)[C@H]2C=CC[C@H]2[C@@H](c2cccc([N+](=O)[O-])c2)N3)cc1`: the inhibition was 20% (inactive).
On to `O=c1oc2cc(O)ccc2c2c1CCC2`, for which the outcome was inactive.
Same read-out and setting: to `CCC(Oc1ccc2c3c(c(=O)oc2c1C)CCC3)C(=O)OC` (stereo not drawn) belongs “inactive”.
As for `CC(=O)Oc1ccc(C2Nc3c(C(=O)O)ccc([N+](=O)[O-])c3C3C=CCC32)cc1` (stereo not drawn), the inhibition was 99% (active).
With `COC(=O)c1ccc2c(c1)C1C=CCC1C(c1cccc([N+](=O)[O-])c1)N2` (stereo not drawn), the inhibition was 16% (inactive).
As for `COc1ccc(Oc2ccc3c(c2)c2c4n3CCNC4CCC2)cc1` (stereo not drawn), the outcome was inactive.
On the same count and under the same terms, under `CC(Nc1ccc(N2CCNCC2)cc1[N+](=O)[O-])C12CC3CC(CC(C3)C1)C2` (stereo not drawn) stands “inactive”.
Turning to `Cc1c(Cc2ccccc2)c(=O)n2c([nH]c3ccccc32)c1C#N`, the inhibition is 8% (inactive).
Same read-out and setting: to `CCOc1cc2c(c([N+](=O)[O-])c1)NC(c1ccccc1)C1CC=CC21` (stereo not drawn) belongs 38% (inactive).
